MLLE-PAM2 inh = inhibitors of PABP1 MLLE–PAM2 peptide binding, primary screen, biochemical, fluorescence polarization, FITC-PAM2, GST-MLLE; inhibition, % at 20 µM; hit rate 0.36% among 360,000; in the data active = inhibition above about 35%, passing the limit was not always enough
ALR inh = inhibitors of human ALR sulfhydryl oxidase, primary screen, biochemical, H2O2 detection, HRP-luminol luminescence, single point; FAD-linked sulfhydryl oxidase ALR (Homo sapiens), P55789; purified ALR, DTT oxidation; hit rate 3.8% among 290,000; AID 485317, 2010; inhibition, % (concentration not given with the values);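 active = mean replicate inhibition above about 79%, with every replicate also reaching it, limit read from the data; inconclusive = only one of the two criteria met; inactive = mean below limit and not every replicate reaching it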
Target sequence (P55789 whole entry, looked up): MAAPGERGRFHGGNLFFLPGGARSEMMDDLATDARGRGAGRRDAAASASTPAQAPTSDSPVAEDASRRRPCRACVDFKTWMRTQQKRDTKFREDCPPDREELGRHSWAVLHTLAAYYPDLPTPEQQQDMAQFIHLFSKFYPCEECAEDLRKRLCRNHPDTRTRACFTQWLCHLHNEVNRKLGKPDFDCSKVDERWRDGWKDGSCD
Efflux pump inh = inhibitors of Candida efflux pumps in yeast, primary screen, S. cerevisiae, Nile Red, multiplex; S. cerevisiae Candida pump triplex; inhibition, % at 10 µM; hit rate 0.44% among 330,000; AID 485275, 2010;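 active = plate passing quality check with inhibition over a set limit, or well fluorescence over plate mean plus 4 SD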;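 also: Nile Red retained in pooled yeast measured as flow cytometry median fluorescence; higher means more Nile Red kept so more efflux inhibition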
eIF4H inh = human eIF4H binding inhibitors, primary screen, translation initiation inhibitor project, biochemical, uHTS, fluorescence polarization. hit rate 0.94% among 290,000. inhibition, % at 35 µM. AID 2012, 2009. eIF4H fluorescence polarization binding assay;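 also: calls also rest on retests at 20 µM and on dose response follow-up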
PABP FP inh = PABP poly(A) RNA binding inhibitors, primary screen, biochemical, fluorescence polarization, uHTS | hit rate 1% among 290,000 | inhibition, % at 35 µM | AID 2014, 2009;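 also: calls also rest on retests at 20 µM and on dose response follow-up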
UBC9 SUMO inh = inhibitors of in vitro SUMOylation cascade, primary screen, biochemical, HTRF, uHTS | HTRF SUMOylation assay, SAE1/SAE2 + UBC9 | inhibition, % at 35 µM | hit rate 0.36% among 290,000; in the data active = inhibition above about 50%, passing the limit was not always enough; inconclusive = no clear call, values can overlap the other calls
Target sequence (P63279 whole entry, looked up): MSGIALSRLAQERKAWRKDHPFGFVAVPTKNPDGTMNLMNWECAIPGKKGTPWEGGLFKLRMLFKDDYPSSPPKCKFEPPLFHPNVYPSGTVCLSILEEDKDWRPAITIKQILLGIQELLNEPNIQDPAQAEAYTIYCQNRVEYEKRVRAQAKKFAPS
Yeast cmpd fluor = counter-screen for efflux pump inhibitors: compound fluorescence. shares compounds with Efflux pump inh. S. cerevisiae AD/pABC3, flow cytometry. fluorescence ratio to DMSO, % at 10 µM. hit rate 4% among 1,700. AID 588517;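 active = fluorescence ratio to DMSO above its plate's cutoff, the plate mean ratio plus 5 SD, cut at about 210% in these data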;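 also: unstained yeast with no Nile Red so the signal is compound autofluorescence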
Mdr1 pump inh = inhibitors of Candida albicans Mdr1 efflux, confirmation, flow cytometry, singleplex, Cherry Pick1 set; shares compounds with Efflux pump inh; S. cerevisiae AD/CaMDR1, Nile Red efflux; inhibition, % at 10 µM; hit rate 1% among 1,700; in the data active = inhibition above about 26%;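 also: higher means more Nile Red retained so more efflux inhibition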
CaCdr2 efflux inh = inhibitors of Candida albicans Cdr2 efflux pump, confirmation, S. cerevisiae AD/CaCDR2, flow cytometry, cherry pick 1, singleplex. AID 588520, 2011. Nile Red retention ratio vs DMSO, % at 10 µM. hit rate 4% among 1,700. shares compounds with Efflux pump inh. Nile Red retention; in the data active = Nile Red retention ratio vs DMSO above about 190%;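 also: higher ratio means more blocking of Cdr2 efflux of the dye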
CaCdr1 efflux inh = inhibitors of Candida albicans Cdr1 efflux pump, confirmation, S. cerevisiae AD/CaCDR1, flow cytometry, cherry pick 1, singleplex; hit rate 1% among 1,700; shares compounds with Efflux pump inh; inhibition, % at 10 µM; Nile Red efflux;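 active = inhibition above the screen-wide mean plus twice its standard deviation, cut at about 32% in these data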
Hits are given with their value; 0 = inactive; ? = inconclusive; - = not tested or not shown; + = active, no number. This is a sample that favours compounds with a hit; in the whole collection about 4.7% have one here. Unless noted, no rule for the calls is given here.

SMILES | MLLE-PAM2 inh | ALR inh | Efflux pump inh | eIF4H inh | PABP FP inh | UBC9 SUMO inh | Yeast cmpd fluor | Mdr1 pump inh | CaCdr2 efflux inh | CaCdr1 efflux inh
CN(C)Cc1c(O)ccc2c1O/C(=C\C=C\c1ccccc1)C2=O | 0 | - | 0.6 | ? | ? | 0 | 0 | 0 | 0 | 0
COc1cc(/C=N/NC(=O)c2cccc(C(=O)N/N=C/c3ccc(O)c(OC)c3)n2)ccc1O | 0 | 0 | 0 | 0 | 0 | 0 | - | - | - | -
COc1ccc2sc(-c3ccccc3OC)c(-c3ccc(OCCN4CCOCC4)cc3)c2c1 | 0 | - | 128 | - | - | - | 0 | 89 | 0 | 100
O=C(CSc1nc2ncccc2[nH]1)Nc1ccc2c(c1)OCO2 | 0 | - | 0 | 0 | 0 | 0 | - | - | - | -
COc1cccc(C(C(=O)NC(C)(C)C)N(C(=O)CCC(=O)Nc2cc(C)on2)C2CC2)c1OC (stereo not given) | 0 | 0 | 0 | 0 | 0 | 0 | 0 | 0 | 0 | 0
Cc1ccc2nc3sc(C(=O)Nc4c(C)[nH]c(=O)[nH]c4=O)c(N)c3cc2c1 | 0 | 0 | 0 | 0 | 0 | 0 | - | - | - | -
CCCn1c(C)nc2c(c1=O)c1nc3ccccc3nc1n2CCC1=CCCCC1 | 0 | 0 | 0 | 0 | 0 | 0 | - | - | - | -
O=C(CSc1nc2ccccc2o1)Nc1nc2ccccc2s1 | 0 | 0 | 0 | 0 | 0 | 0 | - | - | - | -
Cc1ccc2c(c1)c(/C=C/c1cc[n+](C)cc1)c(C)n2C | 0 | 85 | 25 | ? | ? | 0 | + | 32 | 290 | 0
CCOC(=O)C(=O)N/N=C/c1ccc(F)cc1 | 0 | 0 | 0 | 0 | 0 | 0 | - | - | - | -
COC(=O)CSc1[nH]c2ccc(Br)cc2c1[N+](=O)[O-] | 0 | 0 | 0 | 0 | 0 | 0 | - | - | - | -
COc1cc(C2c3cc4c(cc3OC(NCCc3ccccc3)C2C)OCO4)cc(OC)c1OC (stereo not given) | 0 | - | - | - | - | - | - | - | - | -
COC(=O)c1ccc(NC(=O)CSc2nc3ccccc3c(=O)[nH]2)cc1 | 0 | 0 | 0 | 0 | 0 | 0 | - | - | - | -
Cc1sc2ncnc(N3CCC(C(=O)Nc4nnc(CC(C)C)s4)CC3)c2c1C | 0 | 0 | 0 | - | - | - | - | - | - | -
COC(=O)c1ccccc1NC(=S)N(Cc1ccc2c(c1)OCO2)Cc1cc2ccc(OC)cc2[nH]c1=O | 0 | 0 | 6.4 | 0 | 0 | 0 | 0 | 0 | 0 | 0
COc1ccc2c(c1)/C(=C\c1cccc(/C=C3/C(=O)Nc4ccc(OC)cc43)n1)C(=O)N2 | 0 | - | - | - | - | - | - | - | - | -
N#C/C(=C\c1cccc([N+](=O)[O-])c1)c1nnc2n1CCCCC2 | 0 | 0 | 0 | 0 | 0 | 0 | - | - | - | -
COc1ccccc1CNC(=O)N1CCN(c2ccccc2C)CC1 | 0 | 0 | 0 | 0 | 0 | 0 | - | - | - | -
CCCCC(CC)Cn1c(O)c(/C=C2\C=NN=C2c2ccccc2)sc1=S (stereo not given) | 0 | 0 | 8.3 | 0 | 0 | 0 | 0 | 0 | 0 | 0
Cc1occc1C(=O)N(C)CC1CCCN(CCc2ccccc2F)C1 (stereo not given) | 0 | 0 | 5.0 | 0 | 0 | 0 | 0 | 0 | 0 | 0
CN(c1ccccc1)c1ccc(/C=C(\C#N)c2nnc3n2CCCCC3)cc1[N+](=O)[O-] | 0 | 0 | 16 | 0 | 0 | 0 | 0 | 0 | 0 | 0
Cc1ccc(CNC(=O)CCCn2nc(C)c3c(C)n(-c4ccccc4)nc3c2=O)cc1 | 0 | 0 | 0 | 0 | 0 | 0 | 0 | 0 | 0 | 0
COc1ccc(C)cc1NC(=O)CO/N=C(\N)CC(=O)NC1CCCCC1 | 0 | 0 | 0 | - | - | - | - | - | - | -
CC(=O)N/C(=C\c1ccccc1)C(=O)OCc1ccccc1 | 0 | 0 | 1.5 | 0 | 0 | 0 | 0 | 0 | 0 | 0
O=C(COC(=O)Cc1ccc(S(=O)(=O)N2CCOCC2)s1)Nc1ccc(OC(F)F)cc1 | 0 | 0 | 0 | - | - | - | - | - | - | -
SMILES | MLLE-PAM2 inh | ALR inh | Efflux pump inh | eIF4H inh | PABP FP inh | UBC9 SUMO inh | Yeast cmpd fluor | Mdr1 pump inh | CaCdr2 efflux inh | CaCdr1 efflux inh
CCN(CC)c1ccc(/C=C2\C(=O)c3ccc(C(=O)O)cc3C2=O)cc1 | 0 | - | 5.8 | ? | 0 | 0 | 208 | 0 | 668 | 0
O=S(=O)(c1cccc2cccnc12)N1CCN(c2ccccc2)CC1 | 0 | 0 | 17 | 0 | 0 | 0 | 0 | 0 | 0 | 0
Cc1ccc(C(=O)COc2ccccc2-c2ccccc2)cc1C | 0 | 0 | 13 | 0 | 0 | 0 | 0 | 0 | 0 | 0
CC1CCC(NC(=O)c2cccc(S(=O)(=O)N3CCN(c4ccccc4)CC3)c2)CC1 (stereo not given) | 0 | 0 | 0 | - | - | - | - | - | - | -
O=C1Nc2cc(C(=O)N3CCOCC3)ccc2SC1N1CCOCC1 (stereo not given) | 0 | 0 | 19 | 0 | 0 | 0 | 0 | 0 | 0 | 0
O=C(CCN1CCOCC1)Nc1ccc(F)cc1 | 0 | 0 | 0 | 0 | 0 | 0 | - | - | - | -
CN1C(=O)/C(=C/c2ccccc2Cl)Sc2ccc(C(=O)N3CCCC3)cc21 | 0 | 0 | 0 | 0 | 0 | 0 | - | - | - | -
CC(C)Cc1nnc(NS(=O)(=O)Cc2ccccc2)s1 | 0 | 0 | 9.0 | 0 | 0 | 0 | 0 | 0 | 0 | 0
CCOc1ccc(N2C(=O)CC(N(C)Cc3ccccc3)C2=O)cc1 (stereo not given) | 0 | 0 | 15 | 0 | 0 | 0 | 0 | 0 | 0 | 0
COc1cc(/C=N/NC(=O)c2ccncc2)c([N+](=O)[O-])cc1OC | 0 | - | 0 | 0 | 0 | 0 | - | - | - | -
CCN(CCO)Cc1csc2cc(C)ccc12 | 0 | 0 | 7.5 | 0 | 0 | 0 | 0 | 0 | 0 | 0
CC1C(=O)N2CCCc3cc(S(=O)(=O)N4CCCCC4)cc1c32 (stereo not given) | 0 | 0 | 0.7 | - | - | - | 0 | 0 | 0 | 0
CCC(C)Sc1ccc([C@H]2N[C@@](C)(C(=O)OC)[C@H]3C(=O)N(C)C(=O)[C@@H]23)cc1 (stereo not given in full) | 0 | 0 | 0 | - | - | - | - | - | - | -
COc1ccc(/C=C/C(=O)Nc2cc(=O)n(C)c(=O)n2C)cc1 | 0 | 0 | 15 | 0 | 0 | 0 | 0 | 0 | 0 | 0
CC(=O)OCCn1c2nc(=O)[nH]c(=O)c-2nc2cc(C)c(C)cc21 | 0 | 0 | 0.7 | ? | ? | 60 | 0 | 0 | 0 | 0

High-throughput results: PubChem, several laboratories
